SMILES strings stand for the structures. A number with no mark means an inactive call. Records with an inconclusive call do not appear. Activity calls are given as the source filed them. Unless noted, calls follow the shape of the dose curve; as a rule, active = well fitted curve in either direction with a large enough effect (not every such curve was filed as active); inconclusive = small, poorly fitted or top-dose-only effect, or another doubt; inactive = flat fitted curve, though single readings scatter.

Experiment [1] in a line: AP1 Signaling Pathway (AID 357).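 Also: ME-180 reporter cells stimulated with EGF at its EC50 level; % is scaled to controls: 0 for no effect and ±100 for the full control effect.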 Conditions: ME-180 AP-1-bla reporter, EGF-induced, beta-lactamase ratio, 5 h; at 7.69 µM (top of the series) unless noted. In a few lines:
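Read-out was the 460nm/530nm emission ratio (excitation 405nm) after CCF4 loading for 2.5 hours at room temperature. Cells carried an AP-1-driven beta-lactamase reporter, were stimulated with EC50 EGF plus compound for 5 hours, and AC50 values came from titrations.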

The target of experiment [2] is Cytochrome P450 1A2 (Homo sapiens) (UniProt P05177). Briefly: p450-cyp1a2 (AID 410; calls by dose curve; also: potency is read from the fitted curve at half-maximal effect). A digest of the protocol:
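Luminescent demethylation readout: Luciferin-ME (100uM, equal to Km) turned over by 20nM CYP1A2 for 60 min at room temperature after NADPH regeneration addition, following 10 min compound preincubation. Normalization used 57 uM furafylline as full inhibition.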

Experiment [3] in a line: NFAT Signaling Pathway (AID 444).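 Also: carbachol stimulus at about its EC50 of 1 µM final; % is scaled to controls: 0 for no effect and ±100 for the full control effect.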 To be noted: Jurkat NFAT-bla M1, carbachol, beta-lactamase ratio, 5 h; at 7.69 µM (top of the series) unless noted. A digest of the protocol:
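Jurkat cells with NFAT-driven β-lactamase reporter and co-expressed M1 receptor, stimulated with carbachol (final 1 uM, ~EC50), compound titration, 5 h at 37 °C. CCF4 loaded 1 h at RT; 460/530 nm ratio gave %activity and AC50.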

Experiment [4] can be described thus: Stat Signaling Pathway (AID 446).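 Also: ME-180 cervical cancer cells given 40 pM IL-6 alongside compound; SIE-controlled beta-lactamase reporter measured as 460/530 nm FRET emission ratio; % is scaled to controls: 0 for no effect and ±100 for the full control effect.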 To be noted: ME-180 SIE beta-lactamase reporter, IL-6 stimulated, 5 h; at 7.69 µM (top of the series) unless noted. A digest of the protocol:
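FRET read-out (405 nm excitation, 460/530 nm emission) of a beta-lactamase reporter under a STAT-inducible element in ME-180 cervical carcinoma cells. Cells with compound receive 40 pM IL-6 for 5 h. Values are normalised to AC90 stimulation and AC90 JAK-inhibitor controls.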

The target of experiment [5] is Glucocorticoid receptor (Homo sapiens) (UniProt P04150). The experiment can be described thus: GR-GFP Redistribution (AID 450;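 active = compounds whose dose series gives a full or clear partial fitted curve of increased nuclear translocation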; also: potency is read from the fitted curve at half-maximal effect). Conditions: U2OS GR-GFP nuclear translocation, laser cytometry, 2 h.
Sequence of Glucocorticoid receptor (Homo sapiens) (P04150 whole entry, looked up, the tested form may be a part): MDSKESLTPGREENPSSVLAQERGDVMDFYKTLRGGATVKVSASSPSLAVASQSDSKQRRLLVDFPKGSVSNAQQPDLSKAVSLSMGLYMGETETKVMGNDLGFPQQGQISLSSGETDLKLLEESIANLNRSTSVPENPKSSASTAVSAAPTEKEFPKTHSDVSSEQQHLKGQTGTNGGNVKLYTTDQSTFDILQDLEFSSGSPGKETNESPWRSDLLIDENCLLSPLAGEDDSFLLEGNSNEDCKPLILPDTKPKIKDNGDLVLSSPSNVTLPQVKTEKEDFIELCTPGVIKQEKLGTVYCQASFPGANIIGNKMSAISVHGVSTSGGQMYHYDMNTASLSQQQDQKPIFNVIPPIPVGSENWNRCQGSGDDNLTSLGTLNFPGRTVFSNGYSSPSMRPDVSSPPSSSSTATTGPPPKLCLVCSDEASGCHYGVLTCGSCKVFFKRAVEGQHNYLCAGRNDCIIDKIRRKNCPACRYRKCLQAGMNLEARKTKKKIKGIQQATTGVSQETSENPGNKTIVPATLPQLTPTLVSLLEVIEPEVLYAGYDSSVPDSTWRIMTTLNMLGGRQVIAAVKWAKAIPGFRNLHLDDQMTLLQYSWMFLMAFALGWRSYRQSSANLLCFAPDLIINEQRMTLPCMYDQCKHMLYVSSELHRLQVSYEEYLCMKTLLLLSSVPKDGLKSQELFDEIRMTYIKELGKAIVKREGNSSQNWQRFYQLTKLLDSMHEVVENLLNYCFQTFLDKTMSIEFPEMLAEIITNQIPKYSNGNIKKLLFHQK
For experiment [6] the target is unchanged. The experiment can be described thus: GR-EFC Redistribution (AID 451; calls by dose curve; also: potency is read from the fitted curve at half-maximal effect). Conditions: CHO-K1 GR-EFC translocation, beta-gal luminescence, 2 h. In a few lines: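 CHO-K1 cells expressing nuclear EA and GR-ED fragments of b-gal; compounds titrated up to 46 uM final, 2 h at 37 C. GR nuclear translocation read as complemented b-gal luminescence after 1 h RT detection.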

In experiment [7] the target is Mitogen-activated protein kinase 10 (Mus musculus) (UniProt Q61831). Briefly: JNK3 AlphaScreen Assay (AID 530).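 Also: kinase came from lysate of stimulated human HepG2 cells; signal reports phosphorylation of biotinylated GST-cJun 1-79 at Ser73 with 10 µM ATP; % is scaled to controls: 0 for no effect and ±100 for the full control effect.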 In a few lines:
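Activity was read by AlphaScreen after JNK3-containing HepG2 lysate (cytokine pre-activated) phosphorylated biotinylated GST-cJun with 10 uM ATP at room temperature. Phospho-Ser73 cJun antibody with Protein-A acceptor beads provided detection.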
In general terms: Alpha assays give light when donor and acceptor beads are brought close together.

For experiment [8], the target named is 3',5'-cyclic-AMP phosphodiesterase 4B (Homo sapiens) (UniProt Q07343). The experiment can be described thus: qHTS Assay for Inhibitors of PDE-IV (AID 607; active = well fitted activation curve with a large enough effect in the main read-out, with a control signal flat, not every such curve was filed as active; also: % of control where 0% means no effect). In a few lines: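 Cell-based read-out of cAMP via a modified cyclic nucleotide-gated channel and membrane potential dye (535/590 nm) in HEK293 cells expressing PDE4 endogenously. Compounds tested up to 22.9 uM final; 100 uM RO 20-1724 reference.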
Sequence of 3',5'-cyclic-AMP phosphodiesterase 4B (Homo sapiens) (Q07343 whole entry, looked up): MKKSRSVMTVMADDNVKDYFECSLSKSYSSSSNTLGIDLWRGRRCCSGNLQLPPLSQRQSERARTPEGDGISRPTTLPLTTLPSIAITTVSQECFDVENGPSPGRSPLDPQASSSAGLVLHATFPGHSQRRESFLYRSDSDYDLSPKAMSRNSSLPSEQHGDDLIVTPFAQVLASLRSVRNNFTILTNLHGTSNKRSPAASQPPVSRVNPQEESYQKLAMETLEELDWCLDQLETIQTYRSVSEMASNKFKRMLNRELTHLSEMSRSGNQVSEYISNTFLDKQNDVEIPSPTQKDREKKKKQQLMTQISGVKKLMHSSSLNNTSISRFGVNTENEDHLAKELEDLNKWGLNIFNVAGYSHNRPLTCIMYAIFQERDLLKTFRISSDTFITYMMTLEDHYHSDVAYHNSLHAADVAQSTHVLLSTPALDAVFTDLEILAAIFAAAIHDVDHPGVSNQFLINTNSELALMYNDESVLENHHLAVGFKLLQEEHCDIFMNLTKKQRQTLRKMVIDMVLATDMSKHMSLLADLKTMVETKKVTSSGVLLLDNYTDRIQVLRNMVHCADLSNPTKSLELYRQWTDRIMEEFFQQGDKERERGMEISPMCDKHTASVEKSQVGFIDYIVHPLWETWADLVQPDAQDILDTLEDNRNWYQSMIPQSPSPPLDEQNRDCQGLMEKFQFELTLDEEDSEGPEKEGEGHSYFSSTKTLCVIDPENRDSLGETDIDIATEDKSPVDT

In experiment [9] the target is Cytochrome P450 3A4 (Homo sapiens) (UniProt P08684). Briefly: qHTS Assay for Inhibitors and Substrates of Cytochrome P450 3A4 (AID 884; active = well fitted curve in the direction sought with a large enough effect; an effect the other way counts as inactive or inconclusive; also: potency is read from the fitted curve at half-maximal effect; nearly all actives have a fitted effect of over 50% in size). A digest of the protocol: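 Luminescent readout of luciferin produced by CYP3A4 (20 nM) dealkylation of Luciferin-PPXE, 25 uM (its KM). NADPH-driven reaction ran 60 min at RT after 10 min compound preincubation; data scaled to 57 uM ketoconazole as 100% inhibition.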
Sequence of Cytochrome P450 3A4 (Homo sapiens) (P08684 whole entry, looked up): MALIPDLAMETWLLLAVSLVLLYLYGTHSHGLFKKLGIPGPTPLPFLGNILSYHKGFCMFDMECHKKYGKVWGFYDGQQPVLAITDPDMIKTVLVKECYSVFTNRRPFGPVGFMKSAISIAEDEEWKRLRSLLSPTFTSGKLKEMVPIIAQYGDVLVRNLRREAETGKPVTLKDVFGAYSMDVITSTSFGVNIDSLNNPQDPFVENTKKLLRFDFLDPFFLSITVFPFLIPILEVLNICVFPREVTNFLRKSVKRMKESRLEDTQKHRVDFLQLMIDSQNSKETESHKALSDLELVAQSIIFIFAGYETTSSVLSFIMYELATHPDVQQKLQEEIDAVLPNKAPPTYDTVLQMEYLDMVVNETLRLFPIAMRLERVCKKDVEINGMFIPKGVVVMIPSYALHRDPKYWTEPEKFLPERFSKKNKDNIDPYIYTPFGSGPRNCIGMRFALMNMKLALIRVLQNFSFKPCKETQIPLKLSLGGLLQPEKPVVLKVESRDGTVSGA
In general terms: In qHTS, concentration-response curves come from the screen itself.

Experiment [10] has the same target. Briefly: qHTS Assay for Activators of Cytochrome P450 3A4 (AID 885; active = well fitted curve in the direction sought with a large enough effect; an effect the other way counts as inactive or inconclusive; also: nearly all actives have a fitted effect of over 65% in size). A digest of the protocol:
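Luminescent readout of luciferin formed from 25 uM Luciferin-PPXE (KM level) by 20 nM CYP3A4 in 200 mM KPO4, with 60 min NADPH-driven reaction at room temperature after 10 min compound exposure. Ketoconazole (57 uM) defined 100% inhibition.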

For experiment [11], the target named is Cytochrome P450 2C19 (Homo sapiens) (UniProt P33261). Briefly: qHTS Assay for Inhibitors and Substrates of Cytochrome P450 2C19 (AID 899; active = well fitted curve in the direction sought with a large enough effect; an effect the other way counts as inactive or inconclusive; also: potency is read from the fitted curve at half-maximal effect; nearly all actives have a fitted effect of over 60% in size). A digest of the protocol:
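Luminescent read-out of luciferin formed from Luciferin-H EGE (10uM, equal to KM). Enzyme 5nM in 50mM KPO4; compound added, 10 min at 37C, then NADPH regenerating system for 60 min at 37C. Full inhibition defined by 57uM ketoconazole.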

The nature of experiment [12]: qHTS Assay for Identification of Small Molecule Agonists for Hypoxia Response Element Signaling Pathway (AID 914; active = well fitted activation curve with a large enough effect in the signal ratio, with a control signal flat, not every such curve was filed as active; the % refers to the signal ratio; also: % of control where 0% means no effect). Conditions: ME-180 (cervical carcinoma) HRE-bla reporter, beta-lactamase ratio, CoCl2, 17 h; activation: stronger effect = higher value. In a few lines: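 Reporter activity (beta-lactamase, CCF4 460nm/530nm ratio) in HRE-bla ME-180 cells is recorded after 17 h compound exposure with EC50 CoCl2 at 37 degrees Celsius. AC50 values come from titration data.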

The target of experiment [13] is Dual specificity protein kinase CLK4 (Homo sapiens) (UniProt Q9HAZ1). Briefly: qHTS Assay for Inhibitors of CDC-like Kinase 4 (ADP-FP Assay) (AID 1795; active = well fitted curve in the direction sought with a large enough effect; an effect the other way counts as inactive or inconclusive;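 also: recombinant human CLK4 phosphorylating RS repeat peptide at 1 µM ATP; % is scaled to controls: 0 for no effect and ±100 for the full control effect; nearly all actives have a fitted effect of over 60% in size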). A digest of the protocol:
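FP readout: Orange Transcreener ADP2 tracer (4 nM) plus ADP antibody, read after 30 min at room temperature. Kinase step: 6.25 nM Clk4, 100 uM RS peptide, 1 uM ATP, pH 7.5, 1 h.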

Experiment [14] in a line: Primary qHTS for small molecule stabilizers of the endoplasmic reticulum resident proteome: Secreted ER Calcium Modulated Protein (SERCaMP) assay (AID 1508630; active = well fitted curve in the direction sought with a large enough effect; an effect the other way counts as inactive or inconclusive; also: % is scaled to controls: 0 for no effect and ±100 for the full control effect). A digest of the protocol: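 The SH-SY5Y reporter protocol was run at 3 concentrations up to 38.3 uM (primary) or 11 concentrations (follow-up): 16 h compound, 100 nM thapsigargin for 4 h, then extracellular luciferase luminescence.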

Experiment [15] deals with Ubiquitin carboxyl-terminal hydrolase 1 (Homo sapiens) (UniProt O94782). The experiment can be described thus: Inhibitors of USP1/UAF1: Pilot qHTS (AID 504865; active = well fitted curve in the direction sought with a large enough effect; an effect the other way counts as inactive or inconclusive;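 also: rhodamine fluorescence freed from ubiquitin-rhodamine substrate followed over time; top concentration of the series differs between compounds; % is scaled to controls: 0 for no effect and ±100 for the full control effect; nearly all actives have a fitted effect of over 35% in size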). A digest of the protocol: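 1nM USP1/UAF1 + cpd, 15 min RT; start w/ Ub-Rho 150nM final; kinetic FL 480/540 nm, 6 reads q60 s. Buffer 50mM HEPES pH 7.8, 0.5mM EDTA, 1mM TCEP, 0.01% Tween-20, 0.1 mg/ml BSA.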
Sequence of Ubiquitin carboxyl-terminal hydrolase 1 (Homo sapiens) (O94782 whole entry, looked up): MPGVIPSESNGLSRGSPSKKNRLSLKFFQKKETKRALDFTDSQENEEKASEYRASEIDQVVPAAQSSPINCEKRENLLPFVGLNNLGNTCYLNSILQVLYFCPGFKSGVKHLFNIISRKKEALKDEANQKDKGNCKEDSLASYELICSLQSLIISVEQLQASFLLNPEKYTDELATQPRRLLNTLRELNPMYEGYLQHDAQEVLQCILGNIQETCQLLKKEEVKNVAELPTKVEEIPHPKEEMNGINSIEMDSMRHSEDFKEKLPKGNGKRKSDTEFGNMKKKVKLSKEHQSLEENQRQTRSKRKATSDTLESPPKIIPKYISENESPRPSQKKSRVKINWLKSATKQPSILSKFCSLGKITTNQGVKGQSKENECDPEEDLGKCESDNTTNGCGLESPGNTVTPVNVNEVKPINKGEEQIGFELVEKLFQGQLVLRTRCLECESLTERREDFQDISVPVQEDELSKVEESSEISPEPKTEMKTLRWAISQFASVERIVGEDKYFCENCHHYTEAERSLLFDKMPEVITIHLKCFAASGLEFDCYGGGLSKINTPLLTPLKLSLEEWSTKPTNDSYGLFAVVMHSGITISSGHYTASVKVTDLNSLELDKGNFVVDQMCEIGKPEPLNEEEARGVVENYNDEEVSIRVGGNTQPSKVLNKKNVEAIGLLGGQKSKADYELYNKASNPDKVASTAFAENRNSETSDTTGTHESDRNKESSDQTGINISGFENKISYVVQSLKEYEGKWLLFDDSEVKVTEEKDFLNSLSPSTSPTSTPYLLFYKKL
The target of experiment [16] is Lysosomal acid glucosylceramidase (Homo sapiens) (UniProt P04062). The experiment can be described thus: Glucocerebrosidase-p2 (AID 348; in the data active = potency below about 10 µM; also: potency is read from the fitted curve at half-maximal effect). To be noted: purified GBA, blue fluorogenic substrate, 40 min. In a few lines: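 Normal human glucocerebrosidase (0.2 nM) with blue fluorogenic substrate (80 uM final) in citrate/phosphate pH 5.9 with 10mM sodium taurocholate, 0.01% tween-20; 40 min RT, NaOH/glycine stop; fluorescence Ex 365/Em 440; AC50 from a titration from 0.6 nM upwards.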
Sequence of Lysosomal acid glucosylceramidase (Homo sapiens) (P04062 whole entry, looked up): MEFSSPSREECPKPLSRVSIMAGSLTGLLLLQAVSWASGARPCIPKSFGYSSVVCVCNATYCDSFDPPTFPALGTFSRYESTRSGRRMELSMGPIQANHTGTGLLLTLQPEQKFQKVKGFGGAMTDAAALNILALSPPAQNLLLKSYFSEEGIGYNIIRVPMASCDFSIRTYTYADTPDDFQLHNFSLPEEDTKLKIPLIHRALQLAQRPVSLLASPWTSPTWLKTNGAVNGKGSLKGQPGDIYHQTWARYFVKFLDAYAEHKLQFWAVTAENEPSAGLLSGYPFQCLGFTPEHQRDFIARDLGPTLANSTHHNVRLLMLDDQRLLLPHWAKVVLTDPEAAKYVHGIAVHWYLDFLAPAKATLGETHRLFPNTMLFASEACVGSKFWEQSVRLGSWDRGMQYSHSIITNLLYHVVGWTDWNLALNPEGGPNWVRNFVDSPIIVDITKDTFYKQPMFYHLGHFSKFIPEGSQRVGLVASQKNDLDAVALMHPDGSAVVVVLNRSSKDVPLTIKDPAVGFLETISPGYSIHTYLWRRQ

The nature of experiment [17]: Confirmation and Secondary Assay for Modulators of Hemoglobin Beta Chain Splicing at IVS2 654 locus (AID 910; active = well fitted curve in the direction sought with a large enough effect; an effect the other way counts as inactive or inconclusive;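 also: HeLa cells stably carrying EGFP split by mutant beta-globin IVS2-654 intron; % of control where 0% means no effect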). In a few lines: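 HeLa cells stably expressing EGFP interrupted by β-globin IVS2-654 intron, seeded overnight in Opti-MEM/2% FCS, then treated 2 days at 37 °C. Restored splicing read as total peak GFP intensity per well by laser scanning cytometry (488 nm excitation, 500–520 nm emission); 500 nM antisense PNA as control.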

The nature of experiment [18]: Confirmation and Secondary Assay for Modulators of Hemoglobin Beta Chain Splicing at IVS2 705 locus (AID 930; active = well fitted curve in the direction sought with a large enough effect; an effect the other way counts as inactive or inconclusive;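 also: HeLa cells stably expressing the EGFP-705 splicing reporter; GFP fluorescence per well restored by corrected splicing of the IVS2-705 intron in EGFP; % of control where 0% means no effect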). In a few lines:
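Stable HeLa line with EGFP disrupted by mutant beta-globin intron 2 (705). Overnight attachment, then 2 days of compound at 37C, 5% CO2. Signal: peak GFP intensity summed over objects 5-250 µm.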

Sequence of Dual specificity protein kinase CLK4 (Homo sapiens) (Q9HAZ1 whole entry, looked up): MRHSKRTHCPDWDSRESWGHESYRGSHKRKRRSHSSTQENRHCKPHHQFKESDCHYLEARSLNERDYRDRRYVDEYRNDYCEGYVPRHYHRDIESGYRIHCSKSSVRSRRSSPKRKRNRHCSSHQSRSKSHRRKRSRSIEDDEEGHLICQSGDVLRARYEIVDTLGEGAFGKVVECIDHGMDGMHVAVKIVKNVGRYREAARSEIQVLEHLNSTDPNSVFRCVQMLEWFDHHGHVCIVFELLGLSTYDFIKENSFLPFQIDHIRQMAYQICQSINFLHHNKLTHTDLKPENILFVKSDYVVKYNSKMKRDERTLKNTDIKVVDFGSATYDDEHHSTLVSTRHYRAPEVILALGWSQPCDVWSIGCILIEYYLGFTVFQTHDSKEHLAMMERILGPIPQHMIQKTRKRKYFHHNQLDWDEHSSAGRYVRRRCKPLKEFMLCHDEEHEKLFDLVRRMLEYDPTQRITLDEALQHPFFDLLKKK
Sequence of Cytochrome P450 1A2 (Homo sapiens) (P05177 whole entry, looked up): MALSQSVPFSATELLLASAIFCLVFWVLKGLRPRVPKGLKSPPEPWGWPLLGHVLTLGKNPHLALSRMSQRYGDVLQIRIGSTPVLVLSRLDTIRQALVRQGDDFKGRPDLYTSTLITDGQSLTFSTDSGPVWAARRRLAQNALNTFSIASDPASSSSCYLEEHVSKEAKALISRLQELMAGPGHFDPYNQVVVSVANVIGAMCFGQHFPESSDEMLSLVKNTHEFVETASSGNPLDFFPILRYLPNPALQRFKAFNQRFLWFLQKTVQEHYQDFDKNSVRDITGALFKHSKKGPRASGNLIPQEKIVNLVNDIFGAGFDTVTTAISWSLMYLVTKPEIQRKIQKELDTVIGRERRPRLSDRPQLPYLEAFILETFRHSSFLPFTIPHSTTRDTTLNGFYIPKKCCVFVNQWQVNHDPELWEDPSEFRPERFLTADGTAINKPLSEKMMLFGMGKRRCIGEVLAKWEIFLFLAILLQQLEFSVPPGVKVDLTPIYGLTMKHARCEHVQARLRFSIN
Sequence of Cytochrome P450 2C19 (Homo sapiens) (P33261 whole entry, looked up): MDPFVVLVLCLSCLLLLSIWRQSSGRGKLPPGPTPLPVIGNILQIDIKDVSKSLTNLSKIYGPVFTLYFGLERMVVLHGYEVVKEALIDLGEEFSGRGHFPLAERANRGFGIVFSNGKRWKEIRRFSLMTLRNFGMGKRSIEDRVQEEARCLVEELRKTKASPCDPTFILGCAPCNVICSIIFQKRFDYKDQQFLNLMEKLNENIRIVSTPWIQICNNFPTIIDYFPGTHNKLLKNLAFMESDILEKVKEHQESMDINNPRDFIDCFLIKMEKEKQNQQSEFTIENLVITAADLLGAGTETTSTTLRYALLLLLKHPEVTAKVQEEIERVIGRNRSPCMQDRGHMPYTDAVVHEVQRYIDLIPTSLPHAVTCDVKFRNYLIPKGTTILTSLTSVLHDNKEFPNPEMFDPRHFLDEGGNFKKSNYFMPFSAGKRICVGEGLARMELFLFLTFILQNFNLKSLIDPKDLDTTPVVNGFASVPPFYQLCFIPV

Take `COc1ccc(CNc2ccnc(-c3ccccc3Cl)n2)c(OC)c1`: the activity change, negative = inhibition in experiment [1] was -21.2%; in [3], -26%. In addition, the Potency in experiment [2] is 5.01 µM (active); in experiment [5] it was > 46 µM; in [6] it was > 46 µM; in experiment [9] it was 3.16 µM (active); in experiment [11] it was 1.26 µM (active). In experiment [4], the activity, negative = inhibition is -16.2%. Moreover, the Potency result in experiment [7], in experiment [8], in experiment [10] and in [13] was “inactive” in each case. For the same compound, in [12], the activation was -15.3%. Moreover, the outcome in experiment [14] was inactive.
Consider `COc1ccc2[nH]cc(CCNc3ncncc3-c3ccc(C(=O)N(C)C)cc3)c2c1`, for which the values for the activity change, negative = inhibition in experiment [1] and in experiment [3] were -13.2% and 5.64%, respectively. Also, the Potency is 20 µM (active) in [2] and > 46 µM in experiment [5]. Also, the activity, negative = inhibition in experiment [4] was 4.62%. Further, the Potency result in experiment [7], in experiment [8], in [10], in [13] and in experiment [15] was “inactive” in each case. In experiment [12], the activation is 11.5%. Further, the result in experiment [14] was inactive.
On to `COCCNc1nc(-c2ccccc2C(F)(F)F)nc2ccccc12`, for which the activity change, negative = inhibition was -4.03% in experiment [1] and 5.96% in [3]. Further, the Potency in experiment [2] is 1.26 µM (active); in experiment [5], > 46 µM; in experiment [6] it was > 46 µM. The activity, negative = inhibition in experiment [4] was 15.8%. In addition, the Potency entry in [7], in experiment [10], in experiment [13] and in experiment [15] was “inactive” throughout. For the same compound, the outcome in [14] was inactive.
As to `N#Cc1cccc(-c2nc3cnc(Nc4ccccc4)nc3n(C[C@H]3CCCO3)c2=O)c1`, the Potency in experiment [16] was > 11.4 µM; in [2], 2 µM (active); in experiment [5] it was > 9.22 µM; in experiment [6], > 46 µM. Moreover, the activity change, negative = inhibition in [1] was -18.6%; in [3], -9.05%. The activity, negative = inhibition in experiment [4] was -7.94%. For the same compound, the Potency result in experiment [7] and in experiment [8] was “inactive” each time. Besides, the result in experiment [14] was inactive.
For `O=c1c(-c2ccccc2)nc2cncnc2n1C1CC1`, the Potency is > 11.4 µM in [16], 2 µM (active) in [2], > 9.22 µM in [5] and > 46 µM in experiment [6]. For the same compound, the activity change, negative = inhibition is -14.9% in [1] and 6.76% in experiment [3]. For the same compound, the activity, negative = inhibition in experiment [4] is 8.37%. Moreover, in experiment [7], the Potency result is “inactive”. For the same compound, in experiment [14], the outcome was inactive.
As for `COc1ccc2[nH]cc(CCNc3nc(-c4ccccc4CN(C)C)nc4ccccc34)c2c1`, the Potency in experiment [16] was > 11.4 µM; in experiment [2], 25.1 µM (active); in [5], > 46 µM; in experiment [6] it was > 46 µM. Also, the activity change, negative = inhibition was -0.774% in experiment [1] and -26.8% in experiment [3]. Further, in experiment [4], the activity, negative = inhibition was 4.15%. Also, the Potency result in experiment [7], in experiment [8], in experiment [10], in experiment [17] and in [15] was “inactive” throughout. Further, the result in experiment [18] and in [14] was inactive.
As to `c1ccc(Nc2ncncc2-c2ccc3c(c2)OCO3)cc1`, the Potency is > 11.4 µM in experiment [16]; 0.316 µM (active) in [2]; > 46 µM in experiment [5]; > 46 µM in experiment [6]; 0.794 µM (active) in [9]; 0.251 µM (active) in experiment [11]. Moreover, the activity change, negative = inhibition in [1] is -19.3%; in experiment [3], 9.45%. Further, the activity, negative = inhibition in experiment [4] was -14.2%. The Potency entry in experiment [7], in experiment [10] and in experiment [15] was “inactive” in each case. For the same compound, in experiment [14], the result was inactive.

These data come from PubChem BioAssay (NCATS).
